These results are taken from PubChem BioAssay (NCI).

Test systems include K-562 leukemia; MALME-3M melanoma; MDA-MB-231 breast; RXF 393 renal; SF-268 CNS; SF-295 CNS; SF-539 CNS; UACC-257 melanoma; M14 melanoma; HCT-15 colon; HT29 colon; SNB-75 CNS; U251 CNS; PC-3 prostate; SK-MEL-5 melanoma; UACC-62 melanoma; LOX IMVI melanoma; SK-MEL-28 melanoma; SK-MEL-2 melanoma; SNB-19 CNS.
What all share (experiment): NCI-60 one-dose screen, 48 h (100 = growth as untreated, 0 = no growth, -100 = all killed)
Conditions in all cases: 10 µM unless noted

Compounds without any hit were thinned out: in the full panel of roughly 83,000, 20% have a hit.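 Single-concentration screen, 48 h exposure, 96-well plates. Endpoint: percent growth. Below 10 = active.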 Unmarked numbers belong to inactive results. The source made the active and inactive calls.

In the case of `COc1ccc2c3c(c(OCCCN(C)C)nc2c1)-c1ccc(Cl)cc1C3=O`, the growth with K-562 leukemia was -59% (active); with MALME-3M melanoma it was -57.5% (active); with MDA-MB-231 breast, -62.3% (active); with RXF 393 renal it was -91.9% (active); in the assay on SF-268 CNS it was 43.9%; in the assay with SF-295 CNS, 86%. In addition, the growth in the assay on SF-539 CNS was 13.9%; in the assay on UACC-257 melanoma, 86.9%; in the assay on M14 melanoma it was -59.2% (active); with HCT-15 colon it was -89.4% (active); with HT29 colon, -80.8% (active); with SNB-75 CNS, 53%. Further, the growth in the assay with U251 CNS is -84.9% (active); in the assay with PC-3 prostate, -19.5% (active); in the assay on SK-MEL-5 melanoma, 39.2%; in the assay on UACC-62 melanoma it was -49% (active); in the assay on LOX IMVI melanoma, -93.3% (active); with SK-MEL-28 melanoma, -74.2% (active). Further, the growth in the assay with SK-MEL-2 melanoma was 72.5%.
As for `O=[N+]([O-])c1ccc2c(c1)S(=O)c1cc([N+](=O)[O-])ccc1N2`, the growth with K-562 leukemia was 115%; in the assay with MALME-3M melanoma it was 113%; in the assay on MDA-MB-231 breast, 96.3%; in the assay on RXF 393 renal, 104%; in the assay on SF-268 CNS, 104%; with SF-295 CNS, 106%. Also, the growth in the assay with SF-539 CNS was 98.3%; in the assay with UACC-257 melanoma, 96.6%; in the assay on M14 melanoma it was 91.7%; in the assay with HCT-15 colon, 99%; in the assay on HT29 colon, 95%; in the assay with SNB-19 CNS it was 109%. Further, the growth in the assay with U251 CNS was 105%; in the assay with PC-3 prostate, 88.6%; in the assay with SK-MEL-5 melanoma, 96.2%; in the assay with UACC-62 melanoma, 93.5%; in the assay on LOX IMVI melanoma, 102%; in the assay with SK-MEL-28 melanoma it was 104%. Moreover, the growth in the assay with SK-MEL-2 melanoma is 105%.
Consider `CC(=O)Oc1ccc(C23c4ccccc4C2(OC(C)=O)c2cc(OC(C)=O)ccc23)cc1` (configuration not stated), for which the growth with K-562 leukemia was 63.4%; with MALME-3M melanoma, 137%; with MDA-MB-231 breast, 73.9%; in the assay with RXF 393 renal, 93.5%; in the assay with SF-268 CNS, 94.3%; in the assay on SF-295 CNS, 96.9%. In addition, the growth with SF-539 CNS is 100%; in the assay with UACC-257 melanoma it was 105%; in the assay with M14 melanoma it was 104%; in the assay with HCT-15 colon it was 65.8%; with HT29 colon it was 111%; in the assay with SNB-19 CNS, 65.9%. Besides, the growth is 9.83% (active) in the assay on U251 CNS; 30.9% in the assay on PC-3 prostate; 88.8% in the assay on SK-MEL-5 melanoma; 77.8% with UACC-62 melanoma; 48.2% in the assay with LOX IMVI melanoma; 124% with SK-MEL-28 melanoma. Moreover, the growth in the assay with SK-MEL-2 melanoma is 97.9%.
Turning to `CC(CCC(=O)O)(NC(=O)c1ccc([N+](=O)[O-])cc1)C(=O)O` (configuration not stated), the growth was 99% with K-562 leukemia; 106% with MALME-3M melanoma; 113% in the assay with MDA-MB-231 breast; 115% with RXF 393 renal; 104% in the assay with SF-268 CNS; 106% in the assay on SF-295 CNS. The growth with SF-539 CNS is 105%; in the assay with UACC-257 melanoma, 99.4%; in the assay on M14 melanoma it was 102%; with HCT-15 colon, 113%; in the assay on HT29 colon, 109%; in the assay on SNB-75 CNS, 91.6%. In addition, the growth was 104% in the assay on U251 CNS; 98.4% in the assay on PC-3 prostate; 101% with SK-MEL-5 melanoma; 109% in the assay on UACC-62 melanoma; 97.1% with LOX IMVI melanoma; 107% in the assay with SK-MEL-28 melanoma. In addition, in the assay with SK-MEL-2 melanoma, the growth was 108%.
In the case of `CCCn1cnc2c1c(=O)n(CCCCC(C)=O)c(=O)n2C`, the growth in the assay on K-562 leukemia is 90.9%; with MALME-3M melanoma, 113%; in the assay on MDA-MB-231 breast, 104%; in the assay with RXF 393 renal, 103%; with SF-268 CNS, 99.3%; with SF-295 CNS, 118%. Moreover, the growth with SF-539 CNS is 101%; in the assay with UACC-257 melanoma it was 102%; in the assay with M14 melanoma, 104%; with HCT-15 colon, 103%; with HT29 colon it was 95.8%; with SNB-19 CNS it was 120%. Further, the growth is 95.5% in the assay on U251 CNS; 99.2% with PC-3 prostate; 104% with SK-MEL-5 melanoma; 104% in the assay on UACC-62 melanoma; 98.2% in the assay with LOX IMVI melanoma; 114% with SK-MEL-28 melanoma. Further, in the assay with SK-MEL-2 melanoma, the growth was 108%.
Take `C=C(C[C@@](O)(C(=O)Oc1ccccc1)C(=O)C1CCCCC1)c1ccccc1`: the growth is 107% in the assay with K-562 leukemia; 101% with MALME-3M melanoma; 99.9% with MDA-MB-231 breast; 91.4% in the assay with RXF 393 renal; 99.6% with SF-268 CNS; 100% in the assay on SF-295 CNS. Further, the growth in the assay on SF-539 CNS is 98.4%; with UACC-257 melanoma, 92.8%; with M14 melanoma it was 106%; with HCT-15 colon, 109%; with HT29 colon it was 103%; with SNB-75 CNS, 72.3%. The growth with U251 CNS is 95.8%; in the assay with PC-3 prostate, 84.2%; in the assay with SK-MEL-5 melanoma, 96.3%; with UACC-62 melanoma, 90.3%; in the assay on LOX IMVI melanoma, 101%; with SK-MEL-28 melanoma, 98%. Besides, in the assay on SK-MEL-2 melanoma, the growth was 105%.
With `CCCCCCCCCCCCNc1ncnc2[nH]ncc12`, the growth was 48.7% with K-562 leukemia; 84.7% in the assay with MALME-3M melanoma; 68.6% in the assay with MDA-MB-231 breast; 96.4% in the assay on RXF 393 renal; 84% in the assay with SF-268 CNS; 54.8% in the assay with SF-295 CNS. The growth is 77% in the assay with SF-539 CNS; 50.2% in the assay with UACC-257 melanoma; 74.2% in the assay on M14 melanoma; 84.9% in the assay with HCT-15 colon; 97.9% with HT29 colon; 105% in the assay on SNB-75 CNS. The growth was 87.7% with U251 CNS; 69.7% in the assay with PC-3 prostate; 36.1% in the assay with SK-MEL-5 melanoma; 57.1% with UACC-62 melanoma; 44.6% with LOX IMVI melanoma; 100% with SK-MEL-28 melanoma. Besides, the growth in the assay on SK-MEL-2 melanoma is 85.9%.
Take `CCc1[nH]nc(-c2ccc(OC)cc2)c1-c1ccccc1OCCN(CC)CC`: the growth was 88.4% with K-562 leukemia; 95.5% in the assay with MALME-3M melanoma; 99.2% with MDA-MB-231 breast; 79.3% in the assay on RXF 393 renal; 89% with SF-268 CNS; 85.7% in the assay with SF-295 CNS. Moreover, the growth was 99% with SF-539 CNS; 97.9% in the assay with UACC-257 melanoma; 87.1% in the assay with M14 melanoma; 105% in the assay with HCT-15 colon; 85.9% with HT29 colon; 60.4% in the assay with SNB-75 CNS. Also, the growth was 96% in the assay with U251 CNS; 76% in the assay with PC-3 prostate; 85.2% with SK-MEL-5 melanoma; 106% in the assay with UACC-62 melanoma; 80.2% with LOX IMVI melanoma; 107% in the assay on SK-MEL-28 melanoma. Moreover, the growth with SK-MEL-2 melanoma was 95.5%.
